# This is a sample that favours compounds with a hit; in the whole collection about 12% have one here.
# AmpC detergent: qHTS Inhibitors of AmpC Beta-Lactamase (assay with detergent); Potency, µM (doses to about 114 µM), for inactives: at the top dose activity change, negative = inhibition, most hits filed as inhibitors; AID 485294, 2010; actives 0.041% (n = 370,000); P00811; AmpC hydrolysis of nitrocefin, absorbance 480 nm, 0.01% Triton;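 note: 0% = no-compound wells and -100% = no-enzyme wells; nearly all actives have a fitted effect of over 25% in size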
# Target sequence (P00811 whole entry, looked up): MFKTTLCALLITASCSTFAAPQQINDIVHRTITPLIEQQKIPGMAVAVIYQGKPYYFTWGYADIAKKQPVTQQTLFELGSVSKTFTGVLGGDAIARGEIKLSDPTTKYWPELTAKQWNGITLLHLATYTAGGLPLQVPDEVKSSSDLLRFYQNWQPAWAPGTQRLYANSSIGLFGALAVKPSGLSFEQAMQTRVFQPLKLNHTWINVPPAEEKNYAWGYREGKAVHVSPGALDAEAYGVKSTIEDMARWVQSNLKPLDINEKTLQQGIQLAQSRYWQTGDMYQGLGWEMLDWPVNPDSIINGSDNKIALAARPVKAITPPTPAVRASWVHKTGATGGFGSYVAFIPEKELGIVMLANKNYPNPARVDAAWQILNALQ
#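 AmpC (5.3 nM in the dispensed reagent) in 20 mM phosphate pH 7.0 with 0.01% (detergent screen) or 0.0001% Triton X-100 was preincubated with compounds for 15 min at room temperature. Nitrocefin was then added from an 800 uM solution, and hydrolysis was followed at 480 nm.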
# SARS PLP yeast: qHTS of Yeast-based Assay for SARS-CoV PLP. AID 485353, 2010. Potency, µM (highest dose often 32.9 µM), for the others: at the highest dose activity, positive = growth rescue, actives largely listed as activators. actives 0.19% (n = 330,000). S. cerevisiae expressing SARS-CoV PLpro, growth rescue; calls by dose curve; note: 0% is about no effect; nearly all actives have a fitted effect of over 55% in size
# Sm TGR block: qHTS Assay for the Inhibitors of Schistosoma Mansoni Peroxiredoxins; Schistosoma mansoni thioredoxin glutathione reductase (TGR), Q962Y6; Potency, µM (titrated, usually from 114 µM), for the others: at the highest dose activity change, negative = inhibition, actives largely listed as inhibitors; actives 3% (n = 360,000); purified TGR, DTNB reduction, TNB absorbance 405 nm; AID 485364, 2010; note: % is set by controls: 0 for no effect and ±100 for the full control effect; nearly all actives have a fitted effect of over 60% in size
#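 TGR 20 nM + NADPH 100 uM (dispensed conc.), cpd preinc 15 min RT; start with NADPH (500 uM addition) then DTNB (15 mM addition). Kinetic TNB absorbance, 405 nm filter. Four-parameter Hill fit across titration.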
# AmpC inh no detg: qHTS Inhibitors of AmpC Beta-Lactamase (assay without detergent); AmpC nitrocefin hydrolysis, absorbance 480 nm, 0.0001% Triton; P00811; actives 0.52% (n = 330,000); Potency, µM (highest dose often 57.1 µM), without a hit: at the top dose activity change, negative = inhibition, most hits filed as inhibitors; AID 485341, 2010;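 note: plate controls were no compound for no effect and no enzyme for full effect; nearly all actives have a fitted effect of over 20% in size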
#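 AmpC (5.3 nM in the dispensed reagent) in 20 mM phosphate pH 7.0 with 0.01% (detergent screen) or 0.0001% Triton X-100 was preincubated with compounds for 15 min at room temperature. Nitrocefin was then added from an 800 uM solution, and hydrolysis was followed at 480 nm.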
# Pf growth 48h: Primary qHTS for delayed death inhibitors of the malarial parasite plastid, 48 hour incubation; actives 5.9% (n = 310,000); AID 504832, 2011; P. falciparum luciferase growth in erythrocytes, 48 h; Potency, µM (doses to about 28.7 µM), without a hit: at the top dose activity change, negative = inhibition, hits mostly inhibitors; note: % is set by controls: 0 for no effect and ±100 for the full control effect
#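 Read-out is firefly luciferase luminescence from an integrated reporter in P. falciparum, so falling signal marks reduced parasite growth. Infected erythrocytes were at 2% hematocrit and 0.1% parasitemia (final) in Albumax-supplemented RPMI 1640.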
# Pf growth 96h: Primary qHTS for delayed death inhibitors of the malarial parasite plastid, 96 hour incubation. actives 6.9% (n = 320,000). AID 504834, 2011. Potency, µM (top dose mostly 28.7 µM), for the others: top-dose activity change, negative = inhibition, usual class: inhibitors. P. falciparum luciferase reporter growth, 96 h; note: % is set by controls: 0 for no effect and ±100 for the full control effect
#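 Plates of compound plus infected erythrocytes (2% hematocrit, 0.05% parasitemia final) incubate 96 hours, 37 C, 5% CO2. Detection reagent added; reduced luminescence from the parasites' luciferase reporter flags inhibition.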
# * hit, by the source's call; u = inconclusive; x = not tested or not shown; [ ] = another dose, or the depositor's remark. Unless noted, calls come from the whole dose curve; as a rule, active = well fitted curve in the direction sought with a large enough effect; inconclusive = small, poorly fitted or top-dose-only effect, or another doubt; inactive = no such curve, though single readings can be large; an effect the other way counts as inactive or inconclusive. Potency is the fitted concentration of half-maximal effect.
SMILES,AmpC detergent,SARS PLP yeast,Sm TGR block,AmpC inh no detg,Pf growth 48h,Pf growth 96h
COc1ccc(/C(O)=C/C(=O)C(=O)NNC(=O)c2ccccc2)cc1,1%,2%,14µM*,-38%,37%,44%
CN(Cc1ccccc1)S(=O)(=O)c1ccc2[nH]cc(C(=O)NCC3CCCO3)c(=O)c2c1 (stereo not drawn),2%,4%,1%,3%,73%,0.93µM*
O=C(Nc1nc2cc3c(cc2s1)OCCO3)c1ccc([N+](=O)[O-])o1,3%,0%,-1%,-20%,-15%,8.3µM*
COc1ccc(-c2cnnn2-c2ccc(NC(=O)c3c(F)cccc3F)cc2)cc1,-9%,x,-8%,x,x,x
COc1ccc(CNC(=O)C2CCN(c3nc4ccccc4[nH]3)CC2)cc1OC,15%,x,-2%,x,x,x
CC(=O)c1nnn(-c2cccc(C#N)c2)c1C,-10%,2%,7%,0%,20%,11%
COc1cc(OC)cc(N(C(=O)CNC(=O)c2cccs2)C(C(=O)NCC2CCCO2)c2ccccc2)c1 (stereo not drawn),-12%,-1%,10%,70%,5.9µM*,u
CNC(=S)N=Nc1c(O)[nH]c2ccccc12,-8%,7%,-24%,-29%,3%,-4%
CCc1nnc(NC(=O)CSc2nccn2Cc2ccc(Cl)cc2)s1,3%,x,-16%,x,x,x
Cc1c(Cl)cnc(NC(=O)COC(=O)C(NC(=O)c2ccco2)C(C)C)c1Cl (stereo not drawn),0%,-3%,35µM*,-45%,5%,u
CCOC(=O)c1c(-c2ccccc2)csc1NC(=O)CSc1nc(C)cc(C)n1,-15%,-17%,0%,2%,13µM*,u
CCn1c(=O)cc(SCC(=O)N2CCN(C(=O)c3ccco3)CC2)c2ccccc21,2%,4%,4%,11%,-14%,5.9µM*
CN(Cc1ccccc1)c1nc2c(c(=O)[nH]c(=O)n2C)n1C,u,u,-7%,-17%,0%,1%
COc1ccc(C)cc1N(C(=O)c1ccccc1F)c1nc2ccccc2s1,u,-21%,0%,-1%,9.3µM*,17µM*
c1ccc(OCCOCCN2CCN(C(c3ccccc3)c3ccccc3)CC2)cc1,-11%,-14%,-1%,223%,u,-23%
CCn1c(N2CCN(C(=S)Nc3ccc(OC)cc3)CC2)nc2ccccc21,7%,-2%,-5%,-3%,-15%,22%
O=C(C1=C[C@H](c2ccc(C(F)(F)F)cc2)C[C@H](OCCCCO)O1)N1CCN(Cc2ccccc2)CC1,-6%,-1%,35µM*,188%,u,u
COc1ccc(CCNC(=O)C2c3ccccc3C(=O)N2Cc2ccccc2)cc1OC (stereo not drawn),-5%,x,1%,x,x,x
COc1ccc(/C=N/NC(=O)c2ccc(NC(C)=O)cc2)cc1COc1ccc(F)cc1F,1%,-6%,8%,-34%,11%,30%
CCN(CC)CCCN1C(=O)C(O)=C(C(=O)c2ccc(C)o2)C1c1cccs1 (stereo not drawn),5%,7%,45µM*,-26%,6%,x
COC(=O)C1=C(C)N(c2ccccc2)/C(=C/c2ccco2)C1=O,0%,2%,-24%,16%,-13%,u

# Screening data (PubChem BioAssay)
